We go through 18 compounds from PubChem BioAssay (Tox21).

Results filed as inconclusive are left out. Activity calls are given as the source filed them. The call rests on the fitted dose curve; in most records, active means well fitted curve in the direction sought with a large enough effect in the signal ratio in the repeat runs (not every such curve was filed as active); inconclusive means weak or mixed curves, or effect the other way; inactive means no such curve, though single readings can be large or run the other way; the % refers to the signal ratio.
On the % scale 0 is the no-effect control and ±100 the full control effect.

Estrogen receptor (Homo sapiens), sequence (P03372 whole entry, looked up): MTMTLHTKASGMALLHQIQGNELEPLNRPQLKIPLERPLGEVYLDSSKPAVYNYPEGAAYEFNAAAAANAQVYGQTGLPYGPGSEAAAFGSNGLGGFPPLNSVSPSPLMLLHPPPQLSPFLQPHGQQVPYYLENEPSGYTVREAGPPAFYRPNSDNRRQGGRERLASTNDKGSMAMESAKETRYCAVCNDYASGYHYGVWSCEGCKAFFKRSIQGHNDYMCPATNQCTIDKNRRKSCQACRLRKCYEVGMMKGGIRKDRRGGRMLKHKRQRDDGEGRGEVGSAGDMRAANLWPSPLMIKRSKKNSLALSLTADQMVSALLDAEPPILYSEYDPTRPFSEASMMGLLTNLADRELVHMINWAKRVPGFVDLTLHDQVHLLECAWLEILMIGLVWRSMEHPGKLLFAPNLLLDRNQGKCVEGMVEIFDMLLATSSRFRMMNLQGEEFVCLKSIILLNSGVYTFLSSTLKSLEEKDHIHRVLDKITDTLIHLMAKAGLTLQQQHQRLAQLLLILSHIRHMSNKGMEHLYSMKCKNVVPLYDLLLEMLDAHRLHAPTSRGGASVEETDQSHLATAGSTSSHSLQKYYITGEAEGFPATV

This test addresses Estrogen receptor (Homo sapiens) (UniProt P03372). The experiment in a line: qHTS assay to identify small molecule antagonists of the estrogen receptor alpha (ER-alpha) signaling pathway (AID 743069). Conditions: HEK293 ER-alpha-UAS-bla, beta-lactamase ratio, antagonist mode; series mostly up to 69.4 µM; activity, negative = inhibition: at the top concentration. The gist of the method:
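Antagonist mode: compounds in DMSO were co-added with 17beta-estradiol to ER-alpha-bla HEK293 cells (2% charcoal-stripped serum) and left 18 h at 37C. Reporter inhibition was measured as FRET fluorescence after 2 h LiveBLAzer substrate at room temperature.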
(Quantitative high-throughput screening tests each substance at several concentrations.)
For the compound `O=C(O)/C=C/C(=O)Nc1ccc(S(=O)(=O)Nc2nccs2)cc1`, the “activity, negative = inhibition” value was 5.83% (inactive).

In the case of `C[C@H](O)CN(C)C`, the “activity, negative = inhibition” value was 5.92% (inactive).

In the case of `O=C1CC[C@@H](C(=O)N[C@H]2C[C@@H]2c2ccccc2)N1`, the “activity, negative = inhibition” value was 10.1% (inactive).

In the case of `NC[C@H]1O[C@H](O[C@H]2[C@H](O)[C@@H](O[C@H]3O[C@H](CO)[C@@H](O)[C@H](N)[C@H]3O)[C@H](N)C[C@@H]2N)[C@H](N)C[C@@H]1O`, the “activity, negative = inhibition” value was 2.38% [at 32.6 µM] (inactive).

As for `CC(C)Cc1ccc([C@H](C)C(=O)O)cc1`, the “activity, negative = inhibition” value is -22.3% (inactive).

In the case of `O=P(O)(O)C(O)(Cn1ccnc1)P(=O)(O)O`, the “activity, negative = inhibition” value is -4.1% (inactive).

As to `NCC(O)CC(=O)O` (stereo not drawn), the “activity, negative = inhibition” value was -7.15% (inactive).

Consider `CCCOC(=O)c1ccc(O)cc1`, for which the Potency result is “inactive”.

`CC12CCC(C[N+](C)(CCC[N+](C)(C)C)C1)C2(C)C` (stereo not drawn): the “activity, negative = inhibition” value was 3.28% (inactive).

As to `COc1ccc(/C=N/NC(=O)c2ccncc2)c(C(=O)O)c1OC`, the “activity, negative = inhibition” value is 3.83% (inactive).

Turning to `O=C1[O][Bi][O]c2ccccc21`, the “activity, negative = inhibition” value is 0.874% (inactive).

As for `CC(=NCc1ccccc1)c1ccccc1O`, the “activity, negative = inhibition” value is 3.12% (inactive).

On to `C[C@H](NCCc1ccc(O)cc1)[C@H](O)c1ccc(O)cc1`, for which the “activity, negative = inhibition” value is 8.72% (inactive).

Regarding `CCCCCCCCCCCCCC(=O)OCC(COP(=O)([O-])OCC[N+](C)(C)C)OC(=O)CCCCCCCCCCCCC` (stereo not drawn), the “activity, negative = inhibition” value was -5.3% (inactive).

As to `CC(C)(COP(=O)(O)OP(=O)(O)OC[C@H]1O[C@@H](n2cnc3c(N)ncnc32)[C@H](O)[C@@H]1OP(=O)(O)O)C(O)C(=O)NCCC(=O)NCCS` (stereo partly drawn), the “activity, negative = inhibition” value was -7.15% (inactive).

In the case of `CC(C)(C)C(=O)OCC(=O)[C@H]1CC[C@H]2[C@@H]3CCC4=CC(=O)CC[C@]4(C)[C@H]3CC[C@]12C`, the “activity, negative = inhibition” value is 8.43% (inactive).

As for `C=CC(N)CCC(=O)O` (stereo not drawn), the “activity, negative = inhibition” value was 8.19% (inactive).

As to `CCOC(=O)COc1ccc2c(=O)cc(-c3ccccc3)oc2c1`, the Potency result was “inactive”.
